In the supplement of paper PMC8728848:
Only a selection was taken, and the strongest signals are over-represented in it overall.

What follows are substances tested on Fuc(a1-2)Gal(b1-3)GlcNAc(b1-3)GalNAc (assay: glycan array binding signal (z-score within array); higher = stronger binding). Conditions: glycan notation: IUPAC condensed, linker removed.
Summary of the method: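 The Consortium for Functional Glycomics database supplied 3228 glycan arrays, of which those lacking an available protein sequence were dropped. The binding signal, a within-array Z-score, was averaged across arrays of the same protein sequence and across linkers. Negative scores can be read as non-binding.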

Substance | glycan array binding signal (z-score)
Epa22 | -0.565
AgI/II Vhelical-GFP (Streptococcus mutans) | -0.178
BambL (Burhholderia ambifaria), Q0B4G1 | -0.211
